Laboratory results taken from PubChem BioAssay AID1159580 (chemical genetic matrix, 2015).
Where “and” joins values, the source holds several entries; their conditions need not be identical. Equal entries are not always repeated. Out of some 5,500 compounds screened, about 2,000 (36%) were called active. Another 18% or so got no clear call; they are omitted. Cut-off read from the data, not from the text of the source: active = normalized growth mostly below about 0.91 (no sharp cut-off); inconclusive = no clear call, values can overlap the other calls; inactive = mostly above about 0.92. This is one part of the list.

Experiment: chemical genetic growth profiling, strain panel (AID 1159580);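 note: tested at 20 µM; growth read once vehicle control cultures reached saturation at 30 °C; 1 = growth at the plate median or of vehicle wells; lower values mean less growth of the strain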
Conditions: S. cerevisiae deletion strains, growth OD

Measured: normalized growth

C/C=C1\[C@H]2C=C(C)C[C@]1(N)c1ccc(=O)[nH]c1C2
inactive: locus YAL013W, strain DEP1, stronger effect = lower value 1.01 | locus YAL021C, strain ccr4, stronger effect = lower value 1 | locus YAL026C, strain drs2, stronger effect = lower value 1.03 | locus YAL030W, strain snc1, stronger effect = lower value 1.02 | locus YBL061C, strain skt5, stronger effect = lower value 1.01 | locus YBR009C, strain hhf1, stronger effect = lower value 1.03 | locus YBR021W, strain FUR4, stronger effect = lower value 1.01 | locus YBR023C, strain chs3, stronger effect = lower value 1.02 | locus YBR171W, strain sec66, stronger effect = lower value 1.03 | locus YBR229C, strain ROT2, stronger effect = lower value 1.01 | locus YBR231C, strain swc5, stronger effect = lower value 1.02 | locus YBR279W, strain paf1, stronger effect = lower value 1.02 | locus YCL011C, strain gbp2, stronger effect = lower value 1.02 | locus YCL016C, strain dcc1, stronger effect = lower value 1.01 | locus YCL029C, strain bik1, stronger effect = lower value 1.02 | locus YCL061C, strain MRC1, stronger effect = lower value 1.02 | locus YCL069W, strain vba3, stronger effect = lower value 1.02 | locus YCR088W, strain abp1, stronger effect = lower value 1.02 | locus YDL005C, strain med2, stronger effect = lower value 1.04 | locus YDL035C, strain GPR1, stronger effect = lower value 1.01 | locus YDL040C, strain nat1, stronger effect = lower value 1.01 | locus YDL074C, strain BRE1, stronger effect = lower value 1.01 | locus YDL101C, strain DUN1, stronger effect = lower value 1.01 | locus YDL134C, strain PPH21, stronger effect = lower value 1.01 | locus YDL185W, strain tfp1, stronger effect = lower value 1.02 | locus YDL192W, strain arf1, stronger effect = lower value 1.02 | locus YDR001C, strain nth1, stronger effect = lower value 1.01 | locus YDR069C, strain doa4, stronger effect = lower value 1.03 | locus YDR101C, strain arx1, stronger effect = lower value 1 | locus YDR137W, strain rgp1, stronger effect = lower value 1.01 | locus YDR150W, strain NUM1, stronger effect = lower value 1.02 | locus YDR159W, strain sac3, stronger effect = lower value 1.03 | locus YDR162C, strain NBP2, stronger effect = lower value 1.02 | locus YDR195W, strain ref2 0.989 | locus YDR297W, strain sur2, stronger effect = lower value 1.01 | locus YDR318W, strain mcm21, stronger effect = lower value 1.02 | locus YDR334W, strain swr1, stronger effect = lower value 1.03 | locus YDR335W, strain msn5, stronger effect = lower value 1.02 | locus YDR388W, stronger effect = lower value 1.01 | locus YDR392W, strain spt3, stronger effect = lower value 0.966 | locus YDR502C, strain sam2, stronger effect = lower value 1.01 | locus YEL003W, strain gim4, stronger effect = lower value 1.03 | locus YEL037C, strain rad23, stronger effect = lower value 1.02 | locus YEL061C, strain CIN8 (second series), stronger effect = lower value 1.03 | locus YEL061C, strain CIN8, stronger effect = lower value 1.01 | locus YER015W, strain faa2, stronger effect = lower value 1.02 | locus YER016W, strain bim1, stronger effect = lower value 1.03 | locus YER110C, stronger effect = lower value 1.01 | locus YER111C, strain swi4, stronger effect = lower value 1.03 | locus YER155C, strain BEM2 (second series), stronger effect = lower value 1.04 | locus YER155C, strain BEM2, stronger effect = lower value 1 | locus YER167W, strain BCK2, stronger effect = lower value 1.02 | locus YFR010W, strain ubp6, stronger effect = lower value 1.03 | locus YGL078C, strain dbp3, stronger effect = lower value 1.01 | locus YGL086W, strain mad1, stronger effect = lower value 1.01 | locus YGL167C, strain pmr1, stronger effect = lower value 1.02 | locus YGL173C, strain kem1, stronger effect = lower value 1.04 | locus YGL227W, strain vid30, stronger effect = lower value 1.03 | locus YGL240W, strain doc1, stronger effect = lower value 1.04 | locus YGL248W, strain PDE1, stronger effect = lower value 1.01 | locus YGL253W, strain hxk2, stronger effect = lower value 1.02 | locus YGR078C, strain PAC10, stronger effect = lower value 1.01 | locus YGR135W, strain pre9, stronger effect = lower value 1 | locus YGR229C, strain SMI1, stronger effect = lower value 1.01 | locus YGR252W, strain gcn5, stronger effect = lower value 1.01 | locus YHR013C, strain ard1, stronger effect = lower value 1.02 | locus YHR027C, strain rpn1, stronger effect = lower value 1.03 | locus YHR030C, strain SLT2, stronger effect = lower value 1 and 1.02 | locus YHR079C, strain IRE1 (second series), stronger effect = lower value 1.01 | locus YHR079C, strain IRE1, stronger effect = lower value 1.01 | locus YHR094C, strain hxt1, stronger effect = lower value 1.01 | locus YHR129C, strain ARP1, stronger effect = lower value 1 | locus YHR142W, strain chs7, stronger effect = lower value 0.992 | locus YHR200W, strain rpn10, stronger effect = lower value 1.02 | locus YIL066C, strain RNR3, stronger effect = lower value 1.02 | locus YIL073C, strain SPO22, stronger effect = lower value 1.08 | locus YIL125W, strain kgd1, stronger effect = lower value 1.02 | locus YIR030C, strain dcg1, stronger effect = lower value 1.01 | locus YJL092W, strain hpr5, stronger effect = lower value 1.03 | locus YJL095W, strain BCK1 (second series), stronger effect = lower value 1.01 | locus YJL095W, strain BCK1, stronger effect = lower value 0.989 and 0.995 | locus YJL115W, strain asf1, stronger effect = lower value 1.02 | locus YJL129C, strain trk1, stronger effect = lower value 1.02 | locus YJL134W, strain LCB3, stronger effect = lower value 1.01 | locus YJL154C, strain vps35, stronger effect = lower value 1.02 | locus YJL164C, strain tpk1, stronger effect = lower value 1.01 | locus YJL166W, strain qcr8, stronger effect = lower value 1.02 | locus YJL168C, strain set2, stronger effect = lower value 1.01 | locus YJL187C, strain SWE1 (second series), stronger effect = lower value 1 | locus YJL187C, strain SWE1, stronger effect = lower value 1.02 | locus YJR043C, strain POL32, stronger effect = lower value 1.01 | locus YJR066W, strain TOR1, stronger effect = lower value 0.96
